Screening results: PubChem, National Center for Advancing Translational Sciences (NCATS)
WRN helicase inh: WRN helicase (human) inhibition; Q14191; WRN helicase unwinding, fluorescent forked duplex, kinetic; Potency, µM (titrated, usually from 114 µM), actives largely listed as inhibitors; actives 0.46% (n = 360,000); also: nearly all actives have a fitted effect of over 55% in size
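Primary qHTS, 1536-well format. 20 nM WRN + compound, 15 min RT; start with 100 nM forked fluorophore/quencher duplex, 2 mM ATP (final); kinetic read ex 525/em 598 nm.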
Pol iota inh: blocks human DNA polymerase iota activity; Pol iota fluorescent replication assay, 10 min; Potency, µM (highest dose often 115 µM), actives largely listed as inhibitors; actives 1% (n = 390,000)
Target sequence (Q9UNA4 whole entry, looked up): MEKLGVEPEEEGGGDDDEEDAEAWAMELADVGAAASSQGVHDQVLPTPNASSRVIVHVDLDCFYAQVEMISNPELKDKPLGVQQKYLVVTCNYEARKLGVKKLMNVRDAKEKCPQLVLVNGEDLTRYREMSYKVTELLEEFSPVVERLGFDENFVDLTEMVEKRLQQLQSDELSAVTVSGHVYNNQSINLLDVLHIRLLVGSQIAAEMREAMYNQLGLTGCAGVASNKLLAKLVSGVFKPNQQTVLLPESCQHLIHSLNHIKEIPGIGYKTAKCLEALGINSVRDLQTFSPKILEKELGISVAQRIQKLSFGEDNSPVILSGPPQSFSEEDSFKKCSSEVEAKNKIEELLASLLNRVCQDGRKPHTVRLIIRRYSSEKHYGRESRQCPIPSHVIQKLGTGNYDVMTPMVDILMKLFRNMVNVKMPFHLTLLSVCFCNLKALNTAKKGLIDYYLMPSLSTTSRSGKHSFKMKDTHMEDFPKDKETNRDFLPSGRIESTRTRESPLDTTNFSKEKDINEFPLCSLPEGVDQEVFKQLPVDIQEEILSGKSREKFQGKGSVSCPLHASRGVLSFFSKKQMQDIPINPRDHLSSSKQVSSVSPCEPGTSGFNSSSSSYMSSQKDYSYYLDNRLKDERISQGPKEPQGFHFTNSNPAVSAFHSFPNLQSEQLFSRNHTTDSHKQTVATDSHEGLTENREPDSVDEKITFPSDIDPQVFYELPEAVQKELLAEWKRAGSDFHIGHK
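Fluorescent replication assay read twice, at 0 min and 10 min after adding 50 nM (final) substrate. Enzyme (10 nM) and compounds were first incubated 15 min at room temperature; enzyme-free buffer wells were negative controls.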
Pol kappa inh: inhibitors of human DNA polymerase kappa. Q9UBT6. actives 0.53% (n = 400,000). Potency, µM (series often up to 107 µM), usual class: inhibitors. AID 588579. purified Pol kappa, fluorescent DNA synthesis assay, 10 min
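Here, compound and 10 nM enzyme are combined for 15 min at room temperature; adding 50 nM substrate (final) starts DNA synthesis, tracked by fluorescence at 0 and 10 min against buffer-only wells.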
POLH inh: DNA polymerase eta (human) inhibition | Q9Y253 | recombinant Pol eta, fluorescent DNA replication assay | Potency, µM (highest dose often 114 µM), most hits filed as inhibitors | actives 1.2% (n = 390,000) | AID 588591
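Fluorescent replication assay: 50 nM final substrate added after a 15 min room-temperature compound preincubation with 10 nM enzyme. Signal taken at 0 min and again at 10 min.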
POLB inh: blocks human DNA polymerase beta activity; Pol beta primer extension/strand displacement, fluorescence kinetic; actives 1.3% (n = 340,000); AID 485314; P06746; Potency, µM (series often up to 114 µM), most hits filed as inhibitors
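10 nM enzyme + cpd, 15 min RT; start with substrate 50 nM final; read 0 min and after 10 min RT. Corrected, normalized data; 4-parameter Hill curve fit.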
FEN1 inhibitor: blocks human flap endonuclease 1; P39748; Recombinant FEN1 flap cleavage, fluorescence, 15 min; Potency, µM (doses to about 114 µM), usual class: inhibitors; actives 0.35% (n = 390,000); also: nearly all actives have a fitted effect of over 65% in size
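Read-out was taken twice, immediately and after 15 min, following addition of 50 nM substrate to 10 nM FEN1 that had sat with test compound for 15 min at room temperature. Curves came from a four-parameter Hill model.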
Of the large screens only hits and unclear results are named; the others gave an inactive call; ! = a repeat was not active. The list is not random: actives were taken first. Their share in the collection is about 2.4%. Calls follow the shape of the dose curve; as a rule, active = well fitted curve in the direction sought with a large enough effect; inconclusive = small, poorly fitted or top-dose-only effect, or another doubt; inactive = no such curve, though single readings can be large; an effect the other way counts as inactive or inconclusive.

CCCN(CCC)c1ccc(/C=C/c2sc3ccccc3[n+]2CCCCI)cc1	Pol iota inh 79µM, Pol kappa inh inconclusive, FEN1 inhibitor inconclusive (no result: WRN helicase inh, POLH inh, POLB inh)
Cc1ccc(NC(=O)COC(=O)c2ccccc2OCC(=O)Nc2ccc(Br)cc2)c(Br)c1	none (no result: WRN helicase inh, POLH inh, POLB inh)
CCC(CC)=NNc1ccc([N+](=O)[O-])cc1[N+](=O)[O-]	none
CCc1ccc2[nH]c(=O)c(CN(Cc3cccs3)Cc3nnnn3Cc3ccccc3)cc2c1	none (no result: WRN helicase inh, POLH inh, POLB inh)
COc1ccc2cc(C(=O)NCc3ccco3)c(=Nc3ccc(C(=O)O)cc3)oc2c1	POLH inh 89µM, FEN1 inhibitor inconclusive
c1ccc(-n2cnnn2)cc1	none (no result: WRN helicase inh, Pol iota inh, POLH inh, POLB inh, FEN1 inhibitor)
Cc1cc(C(=O)OCC(=O)NC2CCS(=O)(=O)C2)c2ccccc2n1 (configuration not stated)	none
COc1ccc(-c2nc(SCC(=O)NC(C)CCc3ccccc3)n[nH]2)cc1 (configuration not stated)	none (no result: WRN helicase inh)
Cc1ccc(C)n1-c1ccc(C(=O)NCC2CCCO2)cc1 (configuration not stated)	Pol iota inh inconclusive, POLH inh inconclusive, POLB inh 39.8µM
CC1(N2CCOCC2)CC2(O)C(=[N+]1[O-])CCc1c2no[n+]1[O-] (configuration not stated)	WRN helicase inh inconclusive, Pol iota inh inconclusive, Pol kappa inh inconclusive, POLH inh 18µM, FEN1 inhibitor inconclusive
CN(/C=C/C(=C/C=[N+](C)c1ccccc1)OCCCS(=O)(=O)[O-])c1ccccc1	Pol iota inh inconclusive, Pol kappa inh inconclusive, POLH inh inconclusive, POLB inh 28µM
COc1ccc(C2=CC3=C(Br)C(=O)C(C)(O)C(=O)C3=CO2)cc1 (configuration not stated)	WRN helicase inh inconclusive, Pol iota inh inconclusive, Pol kappa inh inconclusive, POLH inh inconclusive, POLB inh 40µM
COc1ccc(CNC(=O)c2cc3c(s2)-c2c(C)cccc2OC3)cc1	Pol iota inh inconclusive, POLB inh 14.1µM (no result: WRN helicase inh)
CCOC(=O)C1=C(CS(=O)(=O)c2ccc(F)cc2)NC(=O)NC1c1ccc(O)c(O)c1 (configuration not stated)	Pol iota inh 25µM, Pol kappa inh 45µM, POLH inh inconclusive, POLB inh inconclusive
O=C(OCc1nnc(-c2ccccc2)o1)c1ccc(S(=O)(=O)NCc2ccco2)cc1	Pol iota inh inconclusive, Pol kappa inh inconclusive, POLH inh 22µM, POLB inh 3.5µM
COc1cc2nc(Cl)nc(NC3CCN(C)CC3)c2cc1OC	FEN1 inhibitor inconclusive (no result: WRN helicase inh, POLH inh, POLB inh)
CN(C)c1ccc(/C=C/c2cc(/C=C/c3ccc(N(C)C)cc3)c3ccccc3n2)cc1	Pol iota inh inconclusive, FEN1 inhibitor inconclusive (no result: WRN helicase inh, POLH inh, POLB inh)
COc1ccc(CNC(=O)COC(=O)C(CCSC)NC(=O)c2ccco2)cc1OC (configuration not stated)	none (no result: POLB inh)
CC(=O)Oc1cc(OC(C)=O)c2c(=O)cc(-c3ccc(OC(C)=O)c(OC(C)=O)c3)oc2c1	Pol kappa inh 8.9µM (no result: WRN helicase inh, Pol iota inh, POLH inh, POLB inh, FEN1 inhibitor)
O=C(Nc1ccccc1N1CCCCC1)c1cccc(Cl)c1	none
COCCOC(=O)c1c(C)oc2ccc(NS(=O)(=O)c3ccc(C(=O)O)cc3)cc12	POLH inh 11µM, POLB inh 35µM
COc1cc([C@H]2OC[C@H]3[C@@H]2CO[C@H]3c2ccc(O)c(OC)c2)ccc1O	none (no result: POLB inh)
Cc1[nH]c2ccccc2c1/C=N/NC(=O)c1ccc(N)cc1	POLB inh 20µM
Cc1cnc(C(=O)OCC(=O)Nc2sc3c(c2C#N)CCC3)cn1	WRN helicase inh inconclusive, Pol iota inh inconclusive, POLH inh 22µM (no result: POLB inh)
CCOc1cccc(CNCCO)c1OCc1ccc(Cl)cc1Cl	none
Cc1ccc(OCC(=O)Nc2ccc(O)c(-c3nc4ccccc4o3)c2)cc1	none
O=C(O)c1ccc(-n2c(-c3cc(C4CC4)[nH]n3)n[nH]c2=S)cc1	none
CCn1c(SCC(=O)Nc2nccc(C)n2)nc2ccccc21	Pol iota inh inconclusive, POLB inh 79µM
O=c1cc(-c2ccccc2)oc2cc(O)c(O)cc12	Pol kappa inh 3.2µM (no result: WRN helicase inh, Pol iota inh, POLH inh, POLB inh, FEN1 inhibitor)
COc1cc2nc(N(C)C)nc(N)c2cc1OC	Pol iota inh inconclusive, POLB inh 44.7µM, FEN1 inhibitor inconclusive
CN(C)c1ccc(/C=C2\CCC/C(=C\c3ccccc3)C2=O)cc1	WRN helicase inh 50µM, Pol iota inh inconclusive, POLH inh inconclusive
COc1ccc(/C=N/NC(=O)c2cccc(Br)c2)cc1Cn1cc(Cl)cn1	none
O=c1ccc2cc(O)c(O)cc2o1	Pol iota inh inconclusive, Pol kappa inh 3.5µM!
Cc1cc(=O)n(CCCc2ccccc2)[nH]1	Pol iota inh 10µM (no result: POLB inh)
COc1ccc(NC(=O)c2ccc3oc(=O)c(S(=O)(=O)c4ccc(C)cc4)cc3c2)cc1OC	none (no result: WRN helicase inh)
O=c1cc(-c2ccccc2)oc2ccc(O)cc12	FEN1 inhibitor inconclusive
O=C(Cn1cc(SCc2ccc(F)cc2)c2ccccc21)N1CCCC1	none (no result: WRN helicase inh)
CCOc1ccc(/C=C2\SC(=S)N(NS(=O)(=O)c3ccc(C)cc3)C2=O)cc1OC	POLH inh inconclusive
CCOC(=O)C1=C(C)N=C2SC(C(=O)OC)=CC(=O)N2C1c1ccc(OC)cc1 (configuration not stated)	Pol iota inh 89.1µM
COc1ccccc1CNC(=O)CSc1ccsc1[N+](=O)[O-]	Pol iota inh inconclusive, POLB inh inconclusive
O=C(CCCCCn1c(=S)[nH]c2cc3c(cc2c1=O)OCO3)N1CCN(C(=O)c2ccco2)CC1	WRN helicase inh inconclusive, Pol iota inh 28µM, POLH inh inconclusive, POLB inh inconclusive
COc1ccc(NC(=O)c2ccco2)cc1NC(=O)COc1ccc(Cl)cc1C	POLH inh 79µM, POLB inh inconclusive (no result: WRN helicase inh)
CCOC(=O)c1c(-c2ccccc2)oc2ccc(N(C(C)=O)S(=O)(=O)c3ccc(CC)cc3)cc12	none (no result: WRN helicase inh)
C(=N\Nc1nc2ccccc2s1)/c1cccs1	none
O=C1c2cccnc2C(Nc2cccc(F)c2)N1Cc1ccco1 (configuration not stated)	none
O=C(NCCc1ccccc1)c1cccc(Br)n1	none (no result: WRN helicase inh, Pol iota inh, POLH inh, POLB inh, FEN1 inhibitor)
CCOc1cccc(=O)c2c(C)n(Cc3ccco3)c(C)c12	POLB inh 25.1µM
CC(=O)c1ccc(NC(=O)Cn2c(=O)nc(-c3ccccc3)c3ccccc32)cc1	Pol iota inh 71µM (no result: WRN helicase inh)
C(=NN=C(NN=Cc1cccs1)NN=Cc1cccs1)c1cccs1	Pol iota inh 79µM, FEN1 inhibitor inconclusive (no result: POLB inh)
COC1=CC(=O)c2nc(Cl)ccc2C1=O	none (no result: Pol iota inh, Pol kappa inh, POLH inh, POLB inh, FEN1 inhibitor)
